We go through 16 molecules from ChEMBL document CHEMBL1961873, “Compounds: GSK PKIS; Assays: Nanosyn kinase panel” (2012).

For experiment [1], the target named is Fibroblast growth factor receptor 4 (Homo sapiens) (UniProt P22455). The following applies: at 1 µM.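 Further: reported figure is the averaged percent inhibition of FGFR4, from the GSK PKIS kinase screening panel.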
The target of experiment [2] is Tyrosine-protein kinase Fgr (Homo sapiens) (UniProt P09769). The following applies: at 0.1 µM.
The target is the same in experiment [3]. The following applies: at 1 µM.
Experiment [4] has as its target Vascular endothelial growth factor receptor 1 (Homo sapiens) (UniProt P17948). The settings on record: at 0.1 µM.
The target is the same in experiment [5]. The following applies: at 1 µM.
Experiment [6] deals with Receptor-type tyrosine-protein kinase FLT3 (Homo sapiens) (UniProt P36888). The following applies: at 0.1 µM.
For experiment [7] the target is unchanged. The settings on record: at 1 µM.
Experiment [8] relates to T1, Receptor-type tyrosine-protein kinase FLT3 (Homo sapiens), P36888 [D835Y].
T1 sequence (whole entry): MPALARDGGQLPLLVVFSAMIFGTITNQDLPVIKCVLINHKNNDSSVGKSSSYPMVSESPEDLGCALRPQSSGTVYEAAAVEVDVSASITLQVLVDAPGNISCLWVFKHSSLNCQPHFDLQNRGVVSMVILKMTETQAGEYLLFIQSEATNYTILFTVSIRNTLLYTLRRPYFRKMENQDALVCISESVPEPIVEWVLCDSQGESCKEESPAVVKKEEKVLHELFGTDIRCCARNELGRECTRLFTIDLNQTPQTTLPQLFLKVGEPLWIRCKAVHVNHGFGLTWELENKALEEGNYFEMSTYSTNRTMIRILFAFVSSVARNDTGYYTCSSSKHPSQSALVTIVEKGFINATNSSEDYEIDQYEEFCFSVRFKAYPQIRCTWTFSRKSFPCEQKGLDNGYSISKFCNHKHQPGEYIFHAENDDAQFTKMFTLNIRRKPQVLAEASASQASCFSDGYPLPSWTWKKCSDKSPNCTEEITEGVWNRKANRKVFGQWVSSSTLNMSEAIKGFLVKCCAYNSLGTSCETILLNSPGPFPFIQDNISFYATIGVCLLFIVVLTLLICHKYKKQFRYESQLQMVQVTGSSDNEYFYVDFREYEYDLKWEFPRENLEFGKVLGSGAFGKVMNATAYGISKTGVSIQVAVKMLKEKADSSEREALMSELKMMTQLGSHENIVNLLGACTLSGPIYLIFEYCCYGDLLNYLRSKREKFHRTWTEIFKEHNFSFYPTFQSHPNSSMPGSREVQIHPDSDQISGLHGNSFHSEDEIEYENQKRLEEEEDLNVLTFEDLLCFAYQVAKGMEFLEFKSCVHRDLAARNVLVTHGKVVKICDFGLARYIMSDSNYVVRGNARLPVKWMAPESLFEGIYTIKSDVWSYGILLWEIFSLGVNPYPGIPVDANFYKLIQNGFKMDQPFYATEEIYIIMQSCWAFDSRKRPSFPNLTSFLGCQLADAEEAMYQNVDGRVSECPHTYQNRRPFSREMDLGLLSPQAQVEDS
The following applies: at 0.1 µM.

Experiment [9] addresses Non-receptor tyrosine-protein kinase TYK2 (Homo sapiens) (UniProt P29597). The following applies: at 1 µM.
Experiment [10] deals with T2, Tyrosine-protein kinase receptor TYRO3 (Homo sapiens) (UniProt Q06418).
T2 sequence (whole entry): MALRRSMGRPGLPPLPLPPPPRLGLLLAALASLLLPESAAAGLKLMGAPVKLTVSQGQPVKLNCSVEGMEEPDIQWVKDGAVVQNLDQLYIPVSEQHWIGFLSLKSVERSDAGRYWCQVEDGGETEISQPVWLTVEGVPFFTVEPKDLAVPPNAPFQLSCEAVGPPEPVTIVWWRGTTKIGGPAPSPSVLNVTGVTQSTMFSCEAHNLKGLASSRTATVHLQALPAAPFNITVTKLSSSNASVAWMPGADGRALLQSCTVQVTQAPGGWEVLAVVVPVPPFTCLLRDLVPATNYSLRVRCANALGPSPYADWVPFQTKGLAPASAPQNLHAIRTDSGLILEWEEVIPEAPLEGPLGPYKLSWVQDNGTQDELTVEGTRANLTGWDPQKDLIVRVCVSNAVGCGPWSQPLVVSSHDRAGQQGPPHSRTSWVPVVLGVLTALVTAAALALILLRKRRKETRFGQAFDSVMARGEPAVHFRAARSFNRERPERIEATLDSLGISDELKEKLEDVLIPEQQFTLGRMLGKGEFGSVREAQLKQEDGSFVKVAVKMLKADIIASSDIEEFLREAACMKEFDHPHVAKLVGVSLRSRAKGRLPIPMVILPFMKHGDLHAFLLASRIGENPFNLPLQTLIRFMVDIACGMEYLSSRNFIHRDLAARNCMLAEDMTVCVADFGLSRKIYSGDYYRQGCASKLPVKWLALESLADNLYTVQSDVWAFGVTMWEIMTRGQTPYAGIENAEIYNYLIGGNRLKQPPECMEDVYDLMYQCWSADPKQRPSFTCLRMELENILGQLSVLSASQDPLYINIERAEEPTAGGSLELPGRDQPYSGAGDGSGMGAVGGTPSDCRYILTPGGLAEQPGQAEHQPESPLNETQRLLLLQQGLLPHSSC
The settings on record: at 0.1 µM.

Fibroblast growth factor receptor 4 (Homo sapiens), sequence (P22455 22-802 limits assumed): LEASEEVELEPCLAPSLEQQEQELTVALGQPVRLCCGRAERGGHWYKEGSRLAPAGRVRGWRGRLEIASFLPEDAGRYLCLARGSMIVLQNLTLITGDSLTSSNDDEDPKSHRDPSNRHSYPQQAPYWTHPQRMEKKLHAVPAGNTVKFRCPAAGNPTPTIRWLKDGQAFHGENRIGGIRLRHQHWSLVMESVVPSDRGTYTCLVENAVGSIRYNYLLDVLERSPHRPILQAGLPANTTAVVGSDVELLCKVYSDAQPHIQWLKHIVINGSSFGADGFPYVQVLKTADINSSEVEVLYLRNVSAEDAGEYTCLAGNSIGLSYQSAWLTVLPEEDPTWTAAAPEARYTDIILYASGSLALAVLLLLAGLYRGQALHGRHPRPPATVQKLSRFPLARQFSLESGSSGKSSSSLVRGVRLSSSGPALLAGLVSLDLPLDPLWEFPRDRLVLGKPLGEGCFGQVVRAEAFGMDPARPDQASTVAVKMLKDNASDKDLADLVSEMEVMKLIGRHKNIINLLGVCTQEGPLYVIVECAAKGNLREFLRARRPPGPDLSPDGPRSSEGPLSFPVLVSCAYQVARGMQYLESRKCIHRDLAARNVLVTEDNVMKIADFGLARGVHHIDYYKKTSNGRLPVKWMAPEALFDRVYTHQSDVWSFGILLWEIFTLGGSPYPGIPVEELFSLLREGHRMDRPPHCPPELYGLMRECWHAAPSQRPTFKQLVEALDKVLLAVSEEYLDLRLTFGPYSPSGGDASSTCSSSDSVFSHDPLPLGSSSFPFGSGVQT
Vascular endothelial growth factor receptor 1 (Homo sapiens), sequence (P17948 whole entry): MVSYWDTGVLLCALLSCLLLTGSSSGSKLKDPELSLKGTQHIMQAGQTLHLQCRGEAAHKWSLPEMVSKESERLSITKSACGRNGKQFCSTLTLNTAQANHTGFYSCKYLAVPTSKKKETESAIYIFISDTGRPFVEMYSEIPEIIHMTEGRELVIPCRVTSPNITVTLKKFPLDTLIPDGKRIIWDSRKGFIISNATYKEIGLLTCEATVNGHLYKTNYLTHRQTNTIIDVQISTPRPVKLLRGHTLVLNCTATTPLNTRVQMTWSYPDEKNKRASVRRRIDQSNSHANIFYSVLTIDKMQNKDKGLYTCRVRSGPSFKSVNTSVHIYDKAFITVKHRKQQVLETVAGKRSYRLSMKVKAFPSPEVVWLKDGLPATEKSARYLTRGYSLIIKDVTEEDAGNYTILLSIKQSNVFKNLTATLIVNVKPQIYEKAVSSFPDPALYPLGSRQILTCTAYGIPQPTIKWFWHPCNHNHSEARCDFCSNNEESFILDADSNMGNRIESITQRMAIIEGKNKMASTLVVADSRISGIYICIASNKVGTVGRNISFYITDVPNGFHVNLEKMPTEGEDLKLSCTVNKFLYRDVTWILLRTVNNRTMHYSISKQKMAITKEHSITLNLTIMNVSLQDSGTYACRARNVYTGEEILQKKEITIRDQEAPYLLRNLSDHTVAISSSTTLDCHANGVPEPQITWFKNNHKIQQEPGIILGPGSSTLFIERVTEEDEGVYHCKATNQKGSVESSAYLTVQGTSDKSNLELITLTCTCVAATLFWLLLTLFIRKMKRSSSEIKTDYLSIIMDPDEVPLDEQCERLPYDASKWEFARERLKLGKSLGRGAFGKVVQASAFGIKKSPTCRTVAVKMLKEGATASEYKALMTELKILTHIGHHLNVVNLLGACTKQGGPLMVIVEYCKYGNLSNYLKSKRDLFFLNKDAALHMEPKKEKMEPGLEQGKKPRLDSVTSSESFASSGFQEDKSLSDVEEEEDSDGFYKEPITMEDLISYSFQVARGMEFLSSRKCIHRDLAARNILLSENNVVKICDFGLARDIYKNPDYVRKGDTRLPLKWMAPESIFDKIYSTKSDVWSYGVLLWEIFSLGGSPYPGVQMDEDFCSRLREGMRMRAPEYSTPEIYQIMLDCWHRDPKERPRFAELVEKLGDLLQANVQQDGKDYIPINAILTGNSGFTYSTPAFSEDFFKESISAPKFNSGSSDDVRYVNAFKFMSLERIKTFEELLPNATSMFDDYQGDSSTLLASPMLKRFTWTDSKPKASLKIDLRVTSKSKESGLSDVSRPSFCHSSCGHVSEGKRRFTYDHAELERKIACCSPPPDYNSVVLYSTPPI
Tyrosine-protein kinase Fgr (Homo sapiens), sequence (P09769 2-529 limits assumed): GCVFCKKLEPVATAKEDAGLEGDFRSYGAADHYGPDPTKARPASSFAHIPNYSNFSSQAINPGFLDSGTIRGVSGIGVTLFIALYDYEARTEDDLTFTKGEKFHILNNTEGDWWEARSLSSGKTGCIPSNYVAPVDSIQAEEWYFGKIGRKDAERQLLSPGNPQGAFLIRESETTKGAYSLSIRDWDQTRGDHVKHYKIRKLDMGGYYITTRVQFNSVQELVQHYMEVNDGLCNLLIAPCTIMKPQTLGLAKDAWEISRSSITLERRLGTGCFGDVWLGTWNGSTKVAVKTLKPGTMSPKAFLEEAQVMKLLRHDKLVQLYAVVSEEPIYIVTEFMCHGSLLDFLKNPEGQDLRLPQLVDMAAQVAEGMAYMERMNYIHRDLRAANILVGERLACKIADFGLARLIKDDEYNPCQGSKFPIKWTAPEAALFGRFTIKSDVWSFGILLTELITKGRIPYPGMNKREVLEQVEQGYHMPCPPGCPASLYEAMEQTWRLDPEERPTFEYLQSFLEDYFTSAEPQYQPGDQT
Non-receptor tyrosine-protein kinase TYK2 (Homo sapiens), sequence (P29597 whole entry): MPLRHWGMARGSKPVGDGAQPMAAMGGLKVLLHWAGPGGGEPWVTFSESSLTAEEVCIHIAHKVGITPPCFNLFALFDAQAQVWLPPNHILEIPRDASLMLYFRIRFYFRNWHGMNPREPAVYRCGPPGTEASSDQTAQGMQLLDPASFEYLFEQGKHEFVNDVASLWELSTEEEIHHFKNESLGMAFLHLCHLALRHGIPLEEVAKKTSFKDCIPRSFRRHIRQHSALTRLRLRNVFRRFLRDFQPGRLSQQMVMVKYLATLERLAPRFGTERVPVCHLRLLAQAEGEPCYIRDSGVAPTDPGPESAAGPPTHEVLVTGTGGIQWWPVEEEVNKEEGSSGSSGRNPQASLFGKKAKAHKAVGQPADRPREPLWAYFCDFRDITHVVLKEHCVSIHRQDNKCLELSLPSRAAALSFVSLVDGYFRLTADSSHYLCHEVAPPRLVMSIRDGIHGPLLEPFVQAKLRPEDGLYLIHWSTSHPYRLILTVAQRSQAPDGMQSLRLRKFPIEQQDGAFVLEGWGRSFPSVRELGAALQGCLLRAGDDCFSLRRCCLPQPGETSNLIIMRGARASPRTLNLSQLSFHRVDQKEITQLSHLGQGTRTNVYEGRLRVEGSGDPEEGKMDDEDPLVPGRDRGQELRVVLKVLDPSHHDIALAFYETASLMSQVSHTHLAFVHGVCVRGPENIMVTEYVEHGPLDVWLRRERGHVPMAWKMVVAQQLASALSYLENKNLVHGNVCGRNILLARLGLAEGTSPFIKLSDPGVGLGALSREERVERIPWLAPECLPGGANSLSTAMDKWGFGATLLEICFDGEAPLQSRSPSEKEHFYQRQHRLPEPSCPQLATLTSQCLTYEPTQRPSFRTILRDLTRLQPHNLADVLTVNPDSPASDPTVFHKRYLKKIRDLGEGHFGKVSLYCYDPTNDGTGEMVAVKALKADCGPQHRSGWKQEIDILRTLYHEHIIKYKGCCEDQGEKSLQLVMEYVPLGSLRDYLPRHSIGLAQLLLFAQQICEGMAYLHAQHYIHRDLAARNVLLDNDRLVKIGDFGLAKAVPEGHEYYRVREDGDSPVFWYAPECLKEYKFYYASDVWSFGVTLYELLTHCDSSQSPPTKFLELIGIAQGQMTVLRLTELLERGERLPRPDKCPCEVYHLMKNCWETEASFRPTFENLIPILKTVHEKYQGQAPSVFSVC

As to `CCN1CCC(C(=O)Nc2n[nH]c3nnc(-c4cccc(F)c4F)cc23)CC1`, the inhibition (as a rule, the change of the read-out against control, counted positive when it falls) in experiment [1] turned out to be 1.49%; in experiment [2] it was 1.72%; in [3], 3.35%; in experiment [4], 0.76%; in [5], 1.26%; in experiment [6] it was 1.71%. The inhibition was 6.05% in experiment [7], -1.16% in experiment [8], -3.82% in experiment [9] and -1.35% in [10].
Turning to `COC(=O)Nc1nc2ccc(Oc3ccc(NC(=O)Nc4cc(C(F)(F)F)ccc4F)cc3)cc2s1`, the inhibition was 3.25% in experiment [1]; 1.85% in [2]; 9.94% in [3]; 36% in [4]; 78.1% in [5]; 11.2% in [6]. The inhibition is 47.1% in experiment [7], -0.17% in experiment [8], 1.02% in experiment [9] and 6.26% in experiment [10].
For the molecule `OCCCNc1nccc(-c2c(-c3ccc(F)cc3)nn3cc(C(F)(F)F)ccc23)n1`, the inhibition was determined as 0.98% in [1]; 2.9% in [2]; 8.24% in [3]; 1.4% in experiment [4]; 3.41% in experiment [5]; 1.66% in [6]. Further, the inhibition in [7] was 3.11%; in experiment [8] it was -1.23%; in experiment [9], -1.77%; in [10], 1.9%.
As to `COc1cc(N2CCN(C(C)C)CC2)ccc1Nc1nc(Nc2cccc(F)c2C(=O)O)c2cc[nH]c2n1`, the inhibition in experiment [1] is 3.72%; in [2], 4.76%; in [3], 4%; in experiment [4], 1.38%; in experiment [5], 1.96%; in experiment [6] it was 0.4%. In addition, the inhibition is 10.3% in experiment [7], 0.23% in experiment [8], -2.8% in experiment [9] and 2.73% in experiment [10].
As for `CS(=O)(=O)CCNCc1ccc(-c2ccc3ncnc(Nc4ccc(OCc5cccc(C(F)(F)F)c5)cc4)c3c2)o1`, the inhibition in [1] was found to be 1.52%; in experiment [2] it was 0.16%; in experiment [3], 3.55%; in experiment [4], 1.21%; in experiment [5] it was 2.94%; in experiment [6], 10.4%. Further, the inhibition in [7] is 28.9%; in experiment [8], 0.04%; in experiment [9], -4.13%; in experiment [10] it was 0.61%.
Consider `Cc1cc(O)cc(C)c1/C=C/c1cncc(C(N)=O)c1`, for which the inhibition in [1] is 0.95%; in experiment [2] it was 5.81%; in experiment [3], 38.1%; in experiment [4], 1.23%; in [5], 4.11%; in experiment [6], 1.9%. In addition, the inhibition in experiment [7] is 2.11%; in experiment [8], -5.07%; in [9] it was -0.58%; in experiment [10], 2.41%.
`COc1cccc(-n2ncc3c(N/N=C/c4ccc(C(=O)NCCN(C)C)cc4)ncnc32)c1`: the inhibition came out at 4.18% in experiment [1]; 47.4% in experiment [2]; 82.1% in [3]; 8.45% in [4]; 37.3% in experiment [5]; 14% in experiment [6]. Besides, the inhibition in [7] worked out at 54.9%; in [8], 30.8%; in [9], 5.84%; in experiment [10], 16.6%.
With `CNC(=O)c1ncccc1Nc1nc(Nc2cc3c(cc2OC)CCCN3C(=O)CN(C)C)nc2[nH]ccc12`, the inhibition in experiment [1] is 0.76%; in [2], 1.73%; in experiment [3], 7.26%; in [4] it was 0.02%; in [5], -0.67%; in experiment [6], 3.6%. Further, the inhibition is 4.13% in [7], 1.41% in [8], -1.39% in [9] and 4.43% in [10].
Turning to `COc1cccc(Nc2nccc(-c3cnn4ncccc34)n2)c1`, the inhibition in experiment [1] was found to be 1.33%; in experiment [2] it was 7.08%; in experiment [3], 19.3%; in experiment [4], 9.62%; in [5], 25.1%; in experiment [6], 33%. Besides, the inhibition in experiment [7] was 78.9%; in experiment [8], 16.7%; in [9], 30.3%; in experiment [10], 3.96%.
Turning to `O=C(O[C@H]1CN[C@H](C#Cc2cc3ncnc(Nc4ccc5c(ccn5Cc5cc(F)ccc5F)c4)c3s2)C1)N1CCOCC1`, the inhibition was 1.82% in experiment [1]; 2.14% in experiment [2]; 2.6% in [3]; 0.98% in experiment [4]; -0.89% in [5]; 1.02% in experiment [6]. For the same molecule, the inhibition in experiment [7] was 2.83%; in [8], -5.8%; in experiment [9], -1.34%; in experiment [10] it was 2.07%.
As for `CCOc1ccc2c(-c3ccnc(Nc4cc(OC)cc(C(F)(F)F)c4)n3)cnn2n1`, the inhibition in [1] came out at 3.56%; in [2], 1.32%; in experiment [3] it was 9.11%; in experiment [4], 1.04%; in experiment [5], 5.65%; in experiment [6], 2.11%. Besides, the inhibition stood at 15.1% in [7], 2.53% in experiment [8], 1.53% in experiment [9] and 1.46% in experiment [10].
As to `CS(=O)(=O)Nc1ccc(-c2ccc3c(NC(=O)C4CC4)n[nH]c3c2)cc1`, the inhibition in [1] is 0.84%; in [2], 1.59%; in experiment [3], 7.28%; in experiment [4] it was 1.26%; in [5], 3.04%; in [6] it was -0.08%. For the same molecule, the inhibition is 5.66% in experiment [7], 1.14% in [8], -2.13% in experiment [9] and 2.75% in experiment [10].
Take `O=C(O[C@H]1CN[C@H](C#Cc2cc3ncnc(Nc4ccc(OCc5cccc(F)c5)c(Cl)c4)c3s2)C1)N1CCOCC1`: the inhibition is -0.16% in experiment [1]; 4.25% in experiment [2]; 1.43% in experiment [3]; 1.9% in experiment [4]; -0.14% in [5]; 3.48% in [6]. Moreover, the inhibition is 2.29% in experiment [7], -1.46% in experiment [8], -3.98% in experiment [9] and 3.72% in experiment [10].
With `CS(=O)(=O)CCNCc1ccoc1-c1ccc2ncnc(Nc3ccc(OCc4ccccc4)cc3)c2c1`, the inhibition in [1] is 1.85%; in experiment [2] it was 2.61%; in experiment [3] it was 12.6%; in experiment [4] it was 2.35%; in [5] it was -0.36%; in [6] it was 1.82%. Besides, the inhibition in experiment [7] was 6.53%; in [8], -4.02%; in experiment [9] it was 0.15%; in experiment [10], 0.96%.
Turning to `NS(=O)(=O)c1ccc(N/N=C2\C(=O)Nc3ccc(C(=O)NCc4ccncc4)cc32)cc1`, the inhibition came out at 2.18% in [1]; 4.24% in experiment [2]; 12.5% in [3]; 2.5% in [4]; 10.3% in experiment [5]; 2.9% in experiment [6]. In addition, the inhibition amounted to 11.4% in experiment [7], 3.79% in experiment [8], 0.98% in experiment [9] and 2.32% in experiment [10].
Take `Cc1nnc(-c2cccc(-c3ccc(C(=O)NCC4CC4)cc3)c2)o1`: the inhibition in experiment [1] worked out at 0.59%; in experiment [2], 5.74%; in experiment [3], 2.02%; in experiment [4] it was 3.18%; in experiment [5], 1.49%; in experiment [6], 1.38%. The inhibition in [7] is 4.66%; in [8], -2.89%; in [9], -4.07%; in experiment [10], 4.15%.
